Assay results reported in PubChem BioAssay.

Assay: small-molecule microarray binders of probe aLefty2, primary screen, biochemical, biotinylated probe, 635/667 nm fluorescence (AID 1094);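 note: score merges spot fluorescence near 667 nm with spot signal-to-noise ratio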
Conditions: higher = more signal

Row | Compound | composite z-score
1 | COCC(=C=CC[C@@H](O)c1ccccc1OCCO)C[C@@H](O)c1ccccn1 | -0.0825
2 | C[N+](C)(C)CCCC[C@@H]1NC(=O)[C@@H]2C[C@H](C(=O)O)[C@H](c3cccc(OCCO)c3)N2C1=O | -0.175
3 | C=CCC(OC(C)=O)[C@@H]1[C@@H](N(Cc2ccc(-c3cccc(C(F)(F)F)c3)o2)C(=O)c2cccc3ccccc23)c2cc(OCCCO)ccc2N1C(=O)c1ccc(-c2ccccc2)cc1 (stereo partly drawn) | -0.0785
4 | COCCCNC(=O)[C@@]1(C)c2ccccc2C(=O)N(c2ccc(C)cn2)[C@H]1c1ccc(CO)cc1 | -0.428
5 | COCCCNC(=O)[C@@]1(Cc2ccccc2CN=[N+]=[N-])N=C(c2ccc(OCCCO)cc2)O[C@H]1c1ccccc1N=[N+]=[N-] | 0.214
6 | CC1(C)[C@@H]2CC(C(O)C3C=CC4C(=O)N(c5ccccc5)C(=O)C4N3Nc3ccccc3F)=C[C@@H]1C2 (stereo partly drawn) | 0.155
7 | CCOC(=O)C[C@H]1[C@H](OC(=O)Cc2ccc3c(c2)OCO3)[C@@H](NC(=O)c2ccccc2)c2cc(OCCCO)ccc2N1C(=O)c1ccc2ccccc2n1 | -0.0179
8 | C=CC[C@]1(C(=O)NCC(O)CO)N=C(c2ccc(OCCCO)cc2)O[C@H]1c1ccccc1N=[N+]=[N-] (stereo partly drawn) | 0.406
9 | C=C(COC)C(=O)CC[C@H](OC(=O)c1ccccc1-c1ccccc1C(=O)O)c1ccc(OCCO)cc1 | -0.117
10 | COC(=O)[C@@]1(Cc2ccc(OC)cc2)[C@H]2c3cc(C(=O)N(C)C)n(Cc4cc(F)c(F)c(F)c4)c3C[C@H]2CN1C(=O)c1ccccc1 | 0.625
11 | C=CCC(OC(C)=O)[C@@H]1[C@@H](N(Cc2ccc(-c3ccccc3)cc2)C(=O)Cc2ccc(OC)cc2)c2cc(OCCCO)ccc2N1C(=O)c1ccc(-c2ccccc2)cc1 (stereo partly drawn) | 0.152
12 | COc1ccc(CCNC(=O)[C@@H]2c3ccccc3C(=O)N(Cc3ccccc3)[C@H]2c2ccc(CO)cc2)cc1 | 0.06
13 | COC(=O)C(CC#Cc1ccc2c(c1)[C@]1(C(=O)N2)[C@H](c2ccccc2OCCO)N2[C@H](c3ccccc3)[C@H](c3ccccc3)OC(=O)[C@H]2[C@@H]1C(=O)Nc1nc2ccccc2s1)C(=O)OC | -0.0699
14 | COc1cc2c(cc1OC)CN(C(=O)[C@@H]1[C@H]3C(=O)O[C@H](c4ccccc4)[C@H](c4ccccc4)N3[C@H](c3ccc(OCCO)cc3)[C@@]13C(=O)Nc1ccc(C#CCCO)cc13)CC2 | 0.674
15 | C[N+](C)(C)CCCCCCNC(=O)[C@H]1C[C@H]2C(=O)N3CCC[C@H]3C(=O)N2[C@H]1c1cccc(OCCO)c1 | 0.05
16 | C=C(C(=O)CC[C@H](OC(=O)c1cccnc1)c1ccc(OCCO)cc1)C(C)C | -0.0961
17 | C=C(COC)C(=O)CC[C@H](OC(=O)c1ccccc1-c1ccccc1C(=O)O)c1ccc(CO)o1 | -0.216
18 | COC(=O)[C@@]1(Cc2ccccc2)[C@H]2c3cc(C(=O)N4CCCC4)n(Cc4ccc(OC(F)(F)F)cc4)c3C[C@H]2CN1C(=O)c1ccccc1 | 0.961
19 | CO[C@H]1O[C@H](CO)[C@@H](OC(=O)c2ccc(Br)cc2)[C@@H]2OC(=O)[C@H](Cc3cccc(Br)c3)C/C=C/C[C@@H](Cc3cccc(Br)c3)C(=O)O[C@@H]12 | 0.0717
20 | Cc1ccc(N2C(=O)c3ccccc3[C@](C)(C(=O)NC(C)C)[C@@H]2c2ccc(CO)cc2)nc1 | -0.0153
21 | NC(=O)[C@@H]1[C@H]2C(=O)O[C@H](c3ccccc3)[C@H](c3ccccc3)N2[C@H](c2ccccc2OCCO)[C@@]12C(=O)Nc1ccc(C#CCCO)cc12 | -0.143
22 | O=C1O[C@H](c2ccccc2)[C@H](c2ccccc2)N2[C@H]1[C@@H](C(=O)N1CCN(c3ncccn3)CC1)[C@]1(C(=O)Nc3ccc(C#CCCO)cc31)[C@H]2c1ccc(OCCO)cc1 | 0.152
23 | CCCC=C(CCC)[C@@H](NS(=O)(=O)c1cccc2cccnc12)c1ccc(C(=O)OC)cc1 | 0.679
